Among all 330,000 compounds or so, about 5,800 (1.8%) were called active. The full list was thinned out, with actives kept by preference. A number with no mark means an inactive call.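 The calls were made as follows: active = inhibition above about 50% at the single tested dose (limit read from the data); inactive = the rest.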

99 compounds from PubChem BioAssay AID2599 (Sanford-Burnham Center for Chemical Genomics, 2010) can be followed below.

For the assay, the target named is Sentrin-specific protease 6 (Homo sapiens) (UniProt Q9GZR1). The assay can be described thus: inhibition of human SENP6 catalytic domain – biochemical, luminescence, uHTS, primary screen (AID 2599).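 Also: plate controls were DMSO wells with enzyme for no effect and DMSO wells lacking enzyme for full effect.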 The note with it: Recombinant SENP6 catalytic domain, aminoluciferin luminescence; at 10 µM; stronger effect = higher value.
Sentrin-specific protease 6 (Homo sapiens), sequence (Q9GZR1 628-1112 limits assumed): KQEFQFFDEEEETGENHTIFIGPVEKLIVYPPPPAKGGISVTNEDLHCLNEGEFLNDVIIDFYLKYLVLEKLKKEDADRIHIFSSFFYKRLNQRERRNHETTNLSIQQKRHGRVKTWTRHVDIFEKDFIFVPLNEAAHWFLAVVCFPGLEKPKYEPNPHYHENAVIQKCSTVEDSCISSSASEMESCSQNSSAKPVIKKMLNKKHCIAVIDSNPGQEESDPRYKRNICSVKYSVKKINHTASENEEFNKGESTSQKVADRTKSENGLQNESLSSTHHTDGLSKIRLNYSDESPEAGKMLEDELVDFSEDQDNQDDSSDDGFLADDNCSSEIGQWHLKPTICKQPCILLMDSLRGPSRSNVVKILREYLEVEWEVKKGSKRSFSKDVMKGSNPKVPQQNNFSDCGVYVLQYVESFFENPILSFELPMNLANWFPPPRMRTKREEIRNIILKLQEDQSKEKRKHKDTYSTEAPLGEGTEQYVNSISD
In the case of `O=C(c1ccc(F)cc1)n1cc(C(=S)N2CCOCC2)c2ccccc21`, the inhibition is 5.26%.

For the compound `CN1CCN(c2ccc(NC(=O)c3ccc4c(c3)OCCO4)cc2Cl)CC1`, the inhibition is 3.53%. The value for `O=C(CN1C(=O)CC(c2ccccc2)=Nc2ccccc21)NC1CCCCC1` was -12%; that for `Cc1ccc(NC(=O)[C@H](Cc2ccccc2)NC(=O)C2CCNCC2)cc1` was -5.94%; that for `COc1ccc(NC(=O)Nc2cccc3cccnc23)cc1` was 80.7% (active). The value for `COc1ccc(C)cc1S(=O)(=O)Nc1cccc(Cl)c1Cl` was -4.81%; that for `O=C1c2ccccc2C(=O)N1CCC#Cc1ccc2cc(C3(O)CCCCC3)oc(=O)c2c1` was -5.78%; that for `CC(C)Cc1cc(C(=O)Nc2cc(Br)ccc2O)no1` was 58.1% (active). Regarding `O=S(=O)(c1ccc(Br)c2ccccc12)N1CCOCC1`, the inhibition is -3.67%. With `CC(C)C(NS(=O)(=O)c1cccs1)C(=O)Nc1nc(C(C)(C)C)cs1` (centres undefined) the figure was -11.7%. With `CC1CCC(NC(=O)CNC(=O)c2ccc3ccccc3c2)CC1` (centres undefined) the figure was -5.64%. With `Clc1ccc(C2=CSC3=Nc4cccc5cccc(c45)N23)cc1`, the inhibition is 82.2% (active). Consider `CCCCOc1ccc(-c2ncc(C(=O)OCC)c(N)n2)cc1`, for which the inhibition is -8.7%. For the compound `CNC(=S)N/N=C/c1ccc(OCc2ccccc2)c(Br)c1`, the inhibition is -0.485%. With `O=C1c2ccccc2C(=O)N1Cc1cc(-c2ccccc2Cl)no1` the figure was -13.7%.

Take `CCc1ccc(NC(=O)C(=O)NNC(=O)c2cccs2)cc1`: the inhibition was 85.8% (active). With `COc1ccc(NC(=O)C2CCCN(S(=O)(=O)c3cccc4cccnc34)C2)cc1` (centres undefined), the inhibition is -2.53%. The value for `O=C(ON=C1CCN(S(=O)(=O)c2ccccc2)CC1)c1ccc(Cl)cc1` was 55.9% (active). Turning to `CCOC(=O)C1(Cc2ccccc2C(F)(F)F)CCN(C(=O)c2cc(C)n(C)n2)CC1`, the inhibition was -1.7%. The value for `CNCC(O)c1ccc(O)c(O)c1` (centres undefined) was -10.1%. On to `O=C(Nc1ccccc1F)c1ccc2c(c1)OCO2`, for which the inhibition was 71.4% (active). With `COc1cc(OC)cc(C(=O)OCC(=O)Nc2ccc(F)cc2F)c1` the figure was 3.41%. The value for `CCOC(=O)C1(Cc2ccccc2C)CCCN(C(=O)CCc2c(C)noc2C)C1` (centres undefined) was 9.37%; that for `Nc1c(N(CCCO)C(=O)C2CCCC2)c(=O)[nH]c(=O)n1Cc1ccccc1` was -9.42%. Take `Cc1cc(C)c(S(=O)(=O)c2ccc(F)cc2C)c(=O)[nH]1`: the inhibition was -7.65%. With `Cc1cccc(C(=O)Nc2nnc(S(=O)(=O)N3CCCCCC3)s2)c1` the figure was 33.1%; with `COc1cccc(CNn2cn[nH]c2=S)c1OCc1ccccc1`, -3.63%.

As to `CC(=O)Nc1ccc(S(=O)(=O)NNC(=O)CCc2ccccc2)cc1`, the inhibition is -9.47%. The value for `Nc1cccc(CCc2nc3ccccc3[nH]2)c1` was -9.91%. Turning to `Cc1ccc2nc(-c3ccc(Br)cc3)cn2c1`, the inhibition is 89.9% (active).

Consider `COc1ccc(OC)c(C(=O)c2ccc(Cl)cc2)c1`, for which the inhibition was 6.03%.

For `Cc1ccc(SC(CC(=O)c2ccc(C(C)(C)C)cc2)C(=O)O)cc1` (centres undefined), the inhibition is -11.7%. The value for `Cc1ccc(S(=O)(=O)N2CCN(c3ccccc3)CC2)cc1C` was 4.47%; that for `C=CCn1c(-c2ccc(Cl)cc2)ccc(C#N)c1=O` was 4.58%. The value for `CCOC(=O)c1cnc2sccn2c1=O` was -5.45%.

In the case of `O=S(=O)(c1ccc(Br)cc1)N1CCC(c2nc3ccccc3[nH]2)CC1`, the inhibition was -3.25%. With `O=C(COC(=O)Cn1[nH]c(=O)c2ccccc2c1=O)Nc1ncc(Cl)cc1Cl` the figure was -4.87%; with `CCCCCc1ccc(-c2cn(Cc3ccc4ccccc4c3)nn2)cc1`, -16.8%; with `Cc1cc(=O)[nH]c(N/N=C/c2ccc3c(c2)OCCO3)n1`, -9.26%.

Take `O=C(OCc1ccccc1F)c1ccc2c(c1)OCCO2`: the inhibition is 95.5% (active). The value for `COc1ccc(N2C(=O)CCC(C(=O)Nc3ccccn3)C2c2ccc(OC)c(OC)c2)cc1` (centres undefined) was -4.43%. The value for `Oc1ccc(CNc2ccccc2O)cc1` was 17.3%; that for `CCc1nnc(NC(=O)CSc2nnnn2-c2cccc(C(C)=O)c2)s1` was -12.9%; that for `CN1CCNC(=O)C1CC(=O)N1CC=C(c2ccc(F)cc2)CC1` (centres undefined) was 4.55%.

As for `C=CCOc1ccc(Cl)cc1CNCCCN1CCOCC1`, the inhibition is 7.54%. With `O=C(COC(=O)c1ccccc1Cl)NC1CCCCCCC1` the figure was -12.9%; with `CC(=O)n1c(C=Nc2ccccc2)c(O)c2ccccc21`, -2.55%. With `CC(C)CN(C(=O)COC(=O)c1ccc2ccccc2c1)c1c(N)n(Cc2ccccc2)c(=O)[nH]c1=O`, the inhibition is -9.38%. For the compound `N=c1c2c3c(sc2ncn1CCCN1CCOCC1)CCCCC3`, the inhibition is 3.22%. With `Cc1noc(C)c1COC(=O)COc1ccc(-c2ccccc2)cc1`, the inhibition was 4.53%. In the case of `CN(C(=O)c1cc2c(=O)n3ccccc3nc2s1)C1CCCCC1`, the inhibition was -20.3%.

`Cc1cc(C)c(S(=O)(=O)Nc2c(C)n(C)n(-c3ccccc3)c2=O)cc1[N+](=O)[O-]`: the inhibition was -1.02%. With `O=C1CCC(=O)N1c1ccc(NCCc2ccccc2F)c([N+](=O)[O-])c1`, the inhibition is 11.8%. As for `Cn1ncc(Br)c1C(=O)NCc1cccs1`, the inhibition was -1.6%. The value for `Cc1ccc(-n2cc3ccc([N+](=O)[O-])cc3n2)cc1` was 86.9% (active).

In the case of `Cc1cc(NC(=O)c2ccccc2C)no1`, the inhibition is -1.58%. With `CCn1nccc1C(=O)Nc1ccc(Cl)c(Cl)c1` the figure was 76.6% (active). Regarding `O=C(Oc1ccc(-c2nc(-c3ccccn3)no2)cc1)c1ccccc1`, the inhibition was 97.9% (active). Take `COc1ccc(C(=O)Nc2ccc(C3(C#N)CCCC3)cc2)cc1OC`: the inhibition was 96.3% (active). Turning to `C=CCNC(=S)NNc1ncnc2sc3c(c12)CC(C)(C)OC3`, the inhibition was -6.15%. With `Cc1cc(C(=O)Nc2nnc(C3CC3)s2)c(C)s1` the figure was 76.1% (active); with `O=C(O)c1ccc(/C=N/Nc2nc(N3CCCCC3)nc(N3CCCCC3)n2)cc1`, -7.28%; with `Cc1ccc(NS(=O)(=O)c2c(C)[nH]c(C)c2C(=O)N2CCCCC2)c(C)c1`, -8.53%. With `COC(=O)C1=C(C(=O)OC)[C@@H]2N(C)c3ccccc3[C@@]23C[C@@H](C(=O)OC)N(C(C)=O)C3=N1` the figure was 3.79%. With `CN(C)CCCNC(=O)c1cc(C(=O)Cc2ccc(Cl)cc2)c[nH]1` the figure was -9.62%; with `O=C(Nc1nnc(S(=O)(=O)N2CCOCC2)s1)c1cccc(Br)c1`, 21.8%; with `O=C(NC1CCCCC1)c1cc(C2CC2)on1`, -14.8%. On to `Cc1cc(C)cc(NC(=O)N(C)Cc2ccccc2)c1`, for which the inhibition is -7.22%. The value for `O=C(Nc1nnc(S(=O)(=O)N2CCCCCC2)s1)c1cccc(Br)c1` was 75.4% (active); that for `CC(C(=O)NC1CCCCC1)N1C(=O)c2cccc3cccc1c23` (centres undefined) was -3.48%; that for `O=C(Cc1ccsc1)N1CCN(S(=O)(=O)c2cc(C(F)(F)F)cc(C(F)(F)F)c2)CC1` was -12.7%. The value for `CCc1ccc2oc(-c3ccc(N)cc3)nc2c1` was 96.1% (active); that for `N#C/C(=C(/O)Cc1cccc2ccccc12)c1nc2ccccc2s1` was 1.83%.

On to `CNC(=O)c1sc(NCc2ccccc2OC)nc1C`, for which the inhibition is 8.32%. `Cc1ccc(NS(=O)(=O)c2ccc(-c3coc(C)n3)cc2)c(C)c1`: the inhibition was -4.93%. The value for `CC1COC2C(O1)N(S(C)(=O)=O)CCN2S(C)(=O)=O` (centres undefined) was -1.6%; that for `CCOC(=O)c1sc(NC(=O)c2ccncc2)nc1C` was 97.5% (active); that for `c1ccc2sc(NN=C3CCCC3)nc2c1` was 84.1% (active). The value for `COc1cc2ccccc2cc1C(=O)N1CCOCC1` was 5.76%.

Consider `Cc1ccsc1C(=O)OCC(=O)c1cc(C)n(CC2CCCO2)c1C` (centres undefined), for which the inhibition was 97.8% (active). Turning to `O=C(NCC1CCCO1)c1cc2c(s1)CCCC2` (centres undefined), the inhibition is 6.51%.

For the compound `O=C(Nc1ccc(N2CCN(C(=O)c3ccccc3)CC2)c(Cl)c1)c1cccnc1`, the inhibition was 14.4%.

For `Cc1ccc2c(c1)N(CC(=O)N(Cc1ccccn1)Cc1ccco1)C(=O)C(C(C)C)O2` (centres undefined), the inhibition is -1.99%. As to `CCOc1ccc(OCC)c(NC(=O)CCS(=O)(=O)c2ccc(C)cc2)c1`, the inhibition was -6.59%. The value for `O=C(c1ccco1)N1CCN(C(=O)c2cc(-c3ccccc3F)no2)CC1` was 4.97%. With `CCOc1ccc(OCC)c(NC(=O)CSc2nnc(Cn3cnc4ccccc43)n2C)c1` the figure was 3.46%; with `CNC(=O)C1CC(=O)N(c2ccc(OCC(=O)Nc3ccccc3C)cc2)C1` (centres undefined), -8.41%.

In the case of `Cc1coc(C)c1C(=O)CC1(O)C(=O)N(C)c2ccc(Cl)cc21` (centres undefined), the inhibition is 0.041%. For the compound `COc1ccc(-c2nc(-c3ccccc3)no2)c(OC)c1`, the inhibition is 97.7% (active).

Regarding `Cn1cc[n+](C)c1COc1ccc(C=O)cc1`, the inhibition was -1.65%. `Fc1c(F)c(C(F)(F)F)c(F)c(F)c1N1CCN(c2ccc3nnc(C(F)(F)F)n3n2)CC1`: the inhibition is 3.56%.

For the compound `COc1cc(C)nc(N2CCCC(C(=O)NCC(C)C)C2)n1` (centres undefined), the inhibition is -10.1%. Consider `Cc1nn(CC(=O)Nc2ccc(F)cc2)c(=O)c2ccccc12`, for which the inhibition is -16.4%. As to `COc1ccc(/C=N/NC(=O)c2cc(-c3cccc(C)c3)nc3ccccc23)cc1O`, the inhibition is 4.88%.

As for `O=C(/C=N/O)Nc1ccccc1`, the inhibition is -8.91%.

In the case of `COc1ccc(-c2oc3ncn(Cc4ccco4)c(=N)c3c2-c2ccc(OC)cc2)cc1`, the inhibition was -13.1%. With `CN(c1ccccc1)S(=O)(=O)c1cc(C(=O)Nc2nc3ccccc3[nH]2)ccc1Cl` the figure was 0.946%. For `O=C1c2ccccc2NC(c2ccc(-c3cccc(Cl)c3)o2)N1O` (centres undefined), the inhibition is 2.11%. For the compound `COc1ccc2occ(C(=O)c3ccc(N=C(C)N(C)C)cc3)c2c1`, the inhibition is 62.1% (active).

By inhibition is commonly meant the relative decrease from the control value, in per cent.
